# PubChem BioAssay (NCI)
# The panel holds about 83,000 compounds, 20% with a hit somewhere; the sample as a whole holds those more often.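 Each cell line was grown in a 96-well plate and treated with one concentration of compound for 48 hours. Values below 10 were considered active.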 Values without a mark were called inactive. Calls of active or inactive are those of the source.
# What was measured:
# Assay in all cases: NCI-60 one-dose screen, 48 h (100 = growth as untreated, 0 = no growth, -100 = all killed)
# Conditions in all cases: 10 µM unless noted
# SR leukemia = tested on: SR leukemia
# RPMI-8226 leukemia = tested on: RPMI-8226 leukemia
# OVCAR-8 ovarian = tested on: OVCAR-8 ovarian
# OVCAR-5 ovarian = tested on: OVCAR-5 ovarian
# OVCAR-4 ovarian = tested on: OVCAR-4 ovarian
# SK-OV-3 ovarian = tested on: SK-OV-3 ovarian
# IGROV1 ovarian = tested on: IGROV1 ovarian
# OVCAR-3 ovarian = tested on: OVCAR-3 ovarian
# HS 578T breast = tested on: HS 578T breast
# NCI/ADR-RES ovarian = tested on: NCI/ADR-RES ovarian
# T-47D breast = tested on: T-47D breast
# BT-549 breast = tested on: BT-549 breast
# MDA-MB-435 melanoma = tested on: MDA-MB-435 melanoma
# SW-620 colon = tested on: SW-620 colon
# MCF7 breast = tested on: MCF7 breast
# HCT-116 colon = tested on: HCT-116 colon
# HCC-2998 colon = tested on: HCC-2998 colon
# KM12 colon = tested on: KM12 colon
Structure (SMILES),growth (SR leukemia),growth (RPMI-8226 leukemia),growth (OVCAR-8 ovarian),growth (OVCAR-5 ovarian),growth (OVCAR-4 ovarian),growth (SK-OV-3 ovarian),growth (IGROV1 ovarian),growth (OVCAR-3 ovarian),growth (HS 578T breast),growth (NCI/ADR-RES ovarian),growth (T-47D breast),growth (BT-549 breast),growth (MDA-MB-435 melanoma),growth (SW-620 colon),growth (MCF7 breast),growth (HCT-116 colon),growth (HCC-2998 colon),growth (KM12 colon)
CCN(CC)CCCCNc1c2ccc(Cl)cc2nc2ccc(OC)cc12,-19% (active),-33.9% (active),5.44% (active),-12.2% (active),-50.2% (active),7.93% (active),3.67% (active),-25.8% (active),-23.2% (active),4.68% (active),-16.9% (active),-29.5% (active),-89.2% (active),-24.8% (active),-30% (active),-39.5% (active),-78.6% (active),-6.4% (active)
O=C1/C(=C/C(Cl)=C/c2ccccc2)SC(=S)N1CCc1ccc(O)cc1,13.3%,2.88% (active),16.7%,-20.3% (active),30.7%,34.8%,-36.6% (active),-7.98% (active),37.5%,9.23% (active),-34.4% (active),11.6%,-30.7% (active),4.79% (active),26.4%,-62.3% (active),-68.1% (active),-31.6% (active)
Cn1c(NCCc2ccc(O)c(O)c2)nc2c1c(=O)n(Cc1ccc(Br)cc1)c(=O)n2C,61.6%,25.6%,71.9%,99.4%,53.2%,75.5%,37.7%,69.4%,95.3%,82.5%,53.3%,73%,79%,81.4%,80%,67.4%,94%,76%
CCN1CCC2(CC1)NC(=O)c1c(c3ccc(Cl)c(Cl)c3n1C)C2C#N (stereo unspecified),26.5%,16.6%,76.9%,74.3%,63.8%,87.6%,55.8%,56.2%,53.8%,63.4%,75%,37.2%,-59.9% (active),37.6%,35%,14%,-5.34% (active),41.2%
N=C(N)c1ccc(-c2ccc(-c3ccc4ccccc4c3)s2)s1,-37.2% (active),-18.3% (active),3.43% (active),-0.924% (active),-21.3% (active),95.7%,5.62% (active),-76.1% (active),91.6%,-42% (active),7.01% (active),82.5%,11.3%,-70.9% (active),-66.7% (active),-70.5% (active),-69.1% (active),-27.2% (active)
O=C1CSC(=S)N1CCc1ccc(O)cc1,26.4%,37.9%,92.6%,101%,89.5%,99.2%,101%,78.3%,84.3%,94.7%,38.1%,105%,65.8%,53.8%,37.6%,71.5%,102%,8.84% (active)
CCN1CCN(c2nc(NCCCNc3ccnc4cc(Cl)ccc34)c3ccccc3n2)CC1,-33.3% (active),-10% (active),16.6%,55.1%,48%,60%,59.3%,54%,78.8%,92.6%,-4.69% (active),68.7%,-81.7% (active),9.73% (active),23.2%,20.7%,21.9%,29.3%
O=C1/C(=C/N2N=C(c3ccc4ccccc4c3)CC2c2ccccc2O)SC(=S)N1c1cccnc1 (stereo unspecified),29.2%,-8.29% (active),28.3%,68.6%,66.1%,39.4%,26.4%,7.76% (active),13.2%,23.6%,44.5%,6.36% (active),-48.7% (active),24%,17.3%,10.9%,28.5%,18.2%
Oc1ccccc1-c1nnc(CNc2ccc(Cl)cc2)o1,10.4%,23.4%,18.6%,64%,34.2%,19.5%,25.9%,26.1%,57.6%,13.4%,30.9%,41.1%,33.8%,29.4%,14.2%,42%,37.5%,18.9%
Nc1n[nH]c2ccc([C@@H]3Nc4ccc5[nH]ncc5c4[C@H]4C5C=CC(C5)[C@@H]34)cc12 (stereo partly specified),11.6%,44.7%,27.1%,29.5%,30.2%,42.6%,16.6%,7.18% (active),3.92% (active),-27.5% (active),80%,3.98% (active),-28.1% (active),22.8%,17.8%,6.63% (active),14.3%,10.4%
CCOC(=O)c1sc2nc(-c3cccc(OC)c3)nc(N3CCOCC3)c2c1C,98.4%,87.8%,102%,96.6%,96.2%,102%,87.3%,108%,104%,90%,92.8%,94.9%,96.9%,110%,90.4%,96.6%,99.6%,97.5%
CCOC(=O)n1cc(-c2nonc2-c2cn(C)c3ncccc23)c2ccccc21,60.5%,77.9%,92.6%,94.2%,71.3%,77.6%,54.2%,85.6%,77.7%,73.1%,15.2%,87.9%,50.2%,76.6%,35%,80.4%,89.6%,66.5%
Cc1ccc2c(C(C[N+](=O)[O-])c3ccccc3)c(-c3ccccc3)[nH]c2c1 (stereo unspecified),25.4% [9.5 µM],24.4% [9.5 µM],29.6% [9.5 µM],52.2% [9.5 µM],59.8% [9.5 µM],19.3% [9.5 µM],27.4% [9.5 µM],3.85% [9.5 µM] (active),1.97% [9.5 µM] (active),10.9% [9.5 µM],16.5% [9.5 µM],47.5% [9.5 µM],-31% [9.5 µM] (active),13.7% [9.5 µM],15% [9.5 µM],24.4% [9.5 µM],54.9% [9.5 µM],18.4% [9.5 µM]
COCCNc1ccc2c3c(cccc13)C(=O)N(CCN(C)C)C2=O,-40.1% (active),-0.282% (active),22.3%,30.5%,31.6%,22.9%,18.1%,17.9%,50.8%,31.4%,-10.9% (active),17.7%,25.9%,24.5%,-16.5% (active),10.9%,28.6%,24.9%
O=C(C(=O)c1ccc2c(c1)OCO2)c1ccc2c(c1)OCO2,106%,101%,95.3%,109%,99.8%,114%,124%,105%,96.3%,117%,113%,101%,114%,90.6%,102%,101%,114%,98.1%
C#CCOc1ccc2ncnc(N3CCN(C(=O)CCl)CC3)c2c1,33.4% [8.25 µM],92.9% [8.25 µM],72.2% [8.25 µM],93.3% [8.25 µM],63.8% [8.25 µM],68.6% [8.25 µM],-30.9% [8.25 µM] (active),78.7% [8.25 µM],94.6% [8.25 µM],98.5% [8.25 µM],-48.7% [8.25 µM] (active),56.8% [8.25 µM],86.6% [8.25 µM],47.1% [8.25 µM],65.1% [8.25 µM],27.7% [8.25 µM],112% [8.25 µM],108% [8.25 µM]
COc1ccc2[nH]cc(-c3noc(C(=O)c4cn(C)c5ccc(F)cc45)n3)c2c1,89.7%,104%,93.6%,99.9%,95.2%,87.3%,60.1%,97.5%,90.9%,96%,83.8%,88.9%,102%,95.1%,58.8%,101%,101%,92.6%
